The source made the active and inactive calls.

A short description of test [1]: binders of probe aFSTL3 on microarray, primary screen, stem cell growth factor project, biochemical, small-molecule microarray, fluorescence 635/667 (AID 1064).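 Also: measures binding of the biotinylated anti-FSTL3 antibody to printed compounds.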 The following applies: higher = more signal.
Test [2] is described as follows: binders from COS7 lysate, DM2A8 probe, primary screen, torsin A project, cell lysate, small-molecule microarray, fluorescence 635/667 (AID 1065). The following applies: higher = more signal, COS7 lysate expressing mutant human TOR1A.
The nature of test [3]: binders of probe aFGF2 on microarray, primary screen, stem cell growth factor project, biochemical, small-molecule microarray, fluorescence 635/667 (AID 1067).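 Also: measures binding of biotinylated aFGF2 protein to printed compounds on slides; z-score merges feature fluorescence and signal-to-noise across triplicate slides.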 The following applies: higher = more signal.
Test [4] can be described thus: binders of probe aFGF10 on microarray, primary screen, stem cell growth factor project, biochemical, small-molecule microarray, fluorescence 635/667 (AID 1071).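 Also: score merges 667 nm spot intensity and signal to noise from triplicate slides.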 The following applies: higher = more signal.
The target of test [5] is Neurogenic locus notch homolog protein 2 (Homo sapiens) (UniProt Q04721). Briefly: Notch2 binders on small-molecule microarrays, primary screen, biochemical, small-molecule microarray, 635 nm fluorescence, stem cell growth factors (AID 1073). Particulars: Notch2 binding, higher = more signal.
The target of test [6] is Pro-neuregulin-1, membrane-bound isoform (Homo sapiens) (UniProt Q02297). Briefly: NRG1 binders on small-molecule microarrays, primary screen, psychiatric disease protein project, biochemical, small-molecule microarray, fluorescence 635/667 (AID 1075).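 Also: score combines 667 nm spot fluorescence with signal to noise.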 Particulars: NRG1 binding, 635 nm fluorescence, higher = more signal.
Test [7] has as its system Neuregulin-1 EGF-like domain. Briefly: binders of neuregulin-1 EGF-like domain, primary screen, biochemical, small-molecule microarray, 635 nm fluorescence (AID 1081).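 Also: binding of the protein to compounds printed on small-molecule microarray slides.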 Particulars: small-molecule microarray binding, higher = more signal.
The nature of test [8]: FRG1 promoter luciferase signal modulators, primary screen, FRG1 inhibition for FSHD, cell-based, C2C12 myotubes, firefly/Renilla luciferase, luminescence (AID 1084). The following applies: higher = more signal, called active from +8 up or from −8 down.
Test [9] can be described thus: binders of probe aFST on microarray, primary screen, stem cell growth factor project, biochemical, small-molecule microarray, fluorescence 635/667 (AID 1086).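 Also: score merges 667 nm fluorescence with signal-to-noise of each printed compound spot.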 Particulars: higher = more signal.
A short description of test [10]: binders of probe aHhip on microarray, primary screen, stem cell growth factor project, biochemical, small-molecule microarray, fluorescence 635/667 (AID 1087).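 Also: score merges spot fluorescence at 667nm with spot signal to noise ratio.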 Particulars: higher = more signal.

Sequence of Pro-neuregulin-1, membrane-bound isoform (Homo sapiens) (Q02297 whole entry, looked up, the tested form may be a part, canonical isoform): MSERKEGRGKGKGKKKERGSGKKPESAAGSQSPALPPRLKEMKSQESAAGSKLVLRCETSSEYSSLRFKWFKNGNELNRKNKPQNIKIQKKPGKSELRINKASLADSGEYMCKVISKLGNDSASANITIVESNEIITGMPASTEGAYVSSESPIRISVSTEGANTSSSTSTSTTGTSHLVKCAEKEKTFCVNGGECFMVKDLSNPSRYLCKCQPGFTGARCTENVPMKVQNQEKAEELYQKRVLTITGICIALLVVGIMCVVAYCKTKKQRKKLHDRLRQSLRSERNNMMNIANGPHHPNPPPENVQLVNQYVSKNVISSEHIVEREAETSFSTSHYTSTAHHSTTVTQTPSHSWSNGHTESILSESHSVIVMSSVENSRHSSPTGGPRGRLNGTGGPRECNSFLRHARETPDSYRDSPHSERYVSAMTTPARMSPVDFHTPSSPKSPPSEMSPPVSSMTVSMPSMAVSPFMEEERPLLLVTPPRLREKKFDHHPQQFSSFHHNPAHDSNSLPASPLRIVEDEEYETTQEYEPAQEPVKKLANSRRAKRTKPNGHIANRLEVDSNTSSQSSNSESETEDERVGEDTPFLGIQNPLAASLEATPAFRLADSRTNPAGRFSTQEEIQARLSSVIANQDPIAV
Sequence of Neurogenic locus notch homolog protein 2 (Homo sapiens) (Q04721 whole entry, looked up, canonical isoform): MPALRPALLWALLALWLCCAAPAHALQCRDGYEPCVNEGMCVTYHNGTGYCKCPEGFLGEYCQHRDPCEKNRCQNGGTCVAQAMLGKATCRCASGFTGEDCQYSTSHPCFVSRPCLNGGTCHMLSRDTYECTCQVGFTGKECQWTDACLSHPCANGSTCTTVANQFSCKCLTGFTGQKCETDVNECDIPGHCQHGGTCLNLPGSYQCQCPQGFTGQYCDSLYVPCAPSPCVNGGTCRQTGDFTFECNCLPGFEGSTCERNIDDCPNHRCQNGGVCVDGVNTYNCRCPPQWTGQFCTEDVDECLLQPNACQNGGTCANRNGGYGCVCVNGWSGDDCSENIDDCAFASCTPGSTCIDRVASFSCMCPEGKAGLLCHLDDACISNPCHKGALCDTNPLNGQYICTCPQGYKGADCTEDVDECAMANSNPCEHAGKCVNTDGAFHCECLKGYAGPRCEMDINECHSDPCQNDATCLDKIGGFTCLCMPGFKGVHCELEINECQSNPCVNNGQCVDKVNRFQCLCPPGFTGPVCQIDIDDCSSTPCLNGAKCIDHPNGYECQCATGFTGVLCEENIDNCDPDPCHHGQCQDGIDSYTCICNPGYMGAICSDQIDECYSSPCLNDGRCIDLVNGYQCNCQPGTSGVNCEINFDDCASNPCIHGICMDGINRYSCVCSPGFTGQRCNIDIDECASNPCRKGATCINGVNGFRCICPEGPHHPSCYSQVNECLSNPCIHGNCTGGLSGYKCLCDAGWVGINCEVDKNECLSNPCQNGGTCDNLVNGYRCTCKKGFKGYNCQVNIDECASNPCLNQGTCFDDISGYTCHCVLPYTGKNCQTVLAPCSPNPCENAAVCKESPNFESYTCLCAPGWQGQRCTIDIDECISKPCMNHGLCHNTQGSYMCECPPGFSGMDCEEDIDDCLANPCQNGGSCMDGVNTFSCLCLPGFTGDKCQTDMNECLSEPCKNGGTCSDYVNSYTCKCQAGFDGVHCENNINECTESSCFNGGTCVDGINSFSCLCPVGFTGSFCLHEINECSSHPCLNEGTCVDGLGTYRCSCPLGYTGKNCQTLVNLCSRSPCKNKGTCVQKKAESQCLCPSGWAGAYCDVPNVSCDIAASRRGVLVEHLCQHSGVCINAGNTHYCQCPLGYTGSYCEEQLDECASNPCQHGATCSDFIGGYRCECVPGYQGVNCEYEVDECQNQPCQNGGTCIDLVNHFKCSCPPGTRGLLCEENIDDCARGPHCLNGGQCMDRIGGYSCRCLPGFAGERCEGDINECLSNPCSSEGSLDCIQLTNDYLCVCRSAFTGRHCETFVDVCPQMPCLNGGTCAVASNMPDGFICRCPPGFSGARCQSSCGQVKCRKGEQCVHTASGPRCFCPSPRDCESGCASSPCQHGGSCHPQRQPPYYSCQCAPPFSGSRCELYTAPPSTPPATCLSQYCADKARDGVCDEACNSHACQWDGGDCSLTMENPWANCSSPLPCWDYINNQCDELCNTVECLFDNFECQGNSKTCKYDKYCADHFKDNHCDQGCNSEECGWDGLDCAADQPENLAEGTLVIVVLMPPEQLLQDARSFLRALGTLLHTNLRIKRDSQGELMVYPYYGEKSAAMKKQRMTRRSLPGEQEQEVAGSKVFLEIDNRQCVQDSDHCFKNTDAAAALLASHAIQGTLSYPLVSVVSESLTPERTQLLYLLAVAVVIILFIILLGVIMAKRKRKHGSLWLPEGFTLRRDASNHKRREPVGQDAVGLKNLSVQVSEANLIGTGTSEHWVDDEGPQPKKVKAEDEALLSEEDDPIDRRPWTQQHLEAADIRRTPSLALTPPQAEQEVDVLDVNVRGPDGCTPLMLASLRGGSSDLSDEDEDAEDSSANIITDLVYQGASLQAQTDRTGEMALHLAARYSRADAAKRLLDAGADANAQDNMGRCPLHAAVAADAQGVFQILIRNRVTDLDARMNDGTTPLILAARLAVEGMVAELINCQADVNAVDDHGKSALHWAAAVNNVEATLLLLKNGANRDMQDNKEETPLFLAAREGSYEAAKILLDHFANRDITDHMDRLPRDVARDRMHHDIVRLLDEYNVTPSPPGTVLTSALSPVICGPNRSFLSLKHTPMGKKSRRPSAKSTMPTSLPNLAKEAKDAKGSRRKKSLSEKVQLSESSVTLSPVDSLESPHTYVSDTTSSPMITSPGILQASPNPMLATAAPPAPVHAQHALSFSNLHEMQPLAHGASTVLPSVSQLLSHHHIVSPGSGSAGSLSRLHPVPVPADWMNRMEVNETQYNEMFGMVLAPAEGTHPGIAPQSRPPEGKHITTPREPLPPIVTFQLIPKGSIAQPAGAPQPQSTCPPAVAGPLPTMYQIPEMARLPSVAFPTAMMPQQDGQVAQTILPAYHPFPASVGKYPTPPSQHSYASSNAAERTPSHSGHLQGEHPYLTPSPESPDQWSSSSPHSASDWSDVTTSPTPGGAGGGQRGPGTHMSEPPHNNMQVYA

Take `CCOC(=O)C1=CC[C@@H](c2ccccc2C(F)(F)F)N(S(=O)(=O)c2ccc(C)cc2)[C@H]1c1ccc(C#N)cc1`: the composite z-score in test [1] is -0.0042; in [2], 0.0813; in test [3] it was 0.0625; in [4], 0.692; in test [5], 1.36; in [6], 0.988. Also, the composite z-score in test [7] is 1.25; in [9] it was 1.11; in test [10], -0.0024. For the same compound, the z-score in test [8] was 0.852 (inactive).
On to `[N-]=[N+]=NCc1ccccc1C[C@]1(C(N)=O)N=C(c2ccc(OCCCO)cc2)O[C@H]1c1ccccc1`, for which the composite z-score in [1] was 0.124; in [2], 0.514; in [3], -0.0129; in [4], 0.726; in [5], 0.639; in [6], 1.89. Besides, the composite z-score in [7] is 1.14; in test [9] it was 1.56; in test [10], -0.201. Besides, the z-score in [8] is -3.9 (inactive).
Take `O=C1NC(=O)C2C1C=CC(C(O)c1c(F)cccc1Cl)N2Nc1ccc(Cl)cc1Cl` (stereo not given): the composite z-score in test [1] was 1.38; in test [2], 1.79; in [3], 0.0389; in test [4] it was 0.424; in test [5], 1.29; in test [6], 1.37. Further, the composite z-score in test [7] is 1.17; in test [9], 1.22; in test [10], -0.216. For the same compound, the z-score in test [8] was -1.03 (inactive).
With `[N-]=[N+]=NCc1ccccc1[C@H]1OC(c2ccc(OCCCO)cc2)=N[C@@]1(CCS(=O)(=O)c1ccccc1)C(=O)N1CCCCC1`, the composite z-score in [1] stood at 0.974; in test [2] it was 1.28; in [3], 0.248; in [4], 0.4; in test [5], 1.51; in test [6], 1.79. Further, the composite z-score in test [7] was 1.33; in test [9], 1.42; in test [10] it was -0.191. In addition, in test [8], the z-score is 0.225 (inactive).
`COc1cc2c(cc1OC)CN(C(=O)[C@@H]1[C@H]3C(=O)O[C@H](c4ccccc4)[C@H](c4ccccc4)N3[C@H](c3ccc(OCCO)cc3)[C@@]13C(=O)Nc1ccc(C#CC4(O)CCCCCC4)cc13)CC2`: the composite z-score in test [1] was -0.543; in test [2], 0.416; in test [3], 0.0246; in [4], 1.15; in test [5] it was 1.14; in test [6] it was 1.67. For the same compound, the results for the composite z-score in [7], in test [9] and in test [10] were 1.15, 0.528 and -0.6, respectively. For the same compound, the z-score in test [8] was -0.921 (inactive).
On to `N#Cc1ccc(C(O)C2C=CC3C(=O)N(c4ccccc4)C(=O)C3N2Nc2ccccc2)cc1` (stereo not given), for which the composite z-score in test [1] came out at 0.396; in test [2], 0.0518; in test [3], 0.129; in test [4] it was 0.77; in test [5], 1.32; in test [6] it was 1.19. In addition, the figures for the composite z-score in test [7], in [9] and in test [10] were 1.08, 0.833 and -0.069, respectively. The z-score in [8] is -0.627 (inactive).
For the compound `CC(C)(C)N1CC=CC23O[C@@H]4C=CCOC(=O)[C@@H]4[C@H]2C(=O)N(CCCCCCO)[C@@H]3C1=O` (stereo not given in full), the composite z-score in test [1] was 0.0157; in test [2], -0.511; in test [3], -0.178; in test [4], -0.447; in test [5] it was -0.947; in [6] it was -0.574. Also, the composite z-score was 1.36 in test [7], -0.867 in test [9] and -0.284 in test [10]. Further, in [8], the z-score was 0.212 (inactive).
On to `COc1ccc([Si](C)(C)[C@@H]2[C@@H](CCO)O[C@]3(C(=O)N(Cc4ccc(N5CCCCC5=O)cc4)c4ccccc43)[C@H]2C)cc1`, for which the composite z-score in test [1] was -0.343; in test [2], 0.299; in test [3] it was 0.0344; in [4], 0.913; in test [5], 0.0177; in [6], 0.919. The figures for the composite z-score in test [7], in test [9] and in test [10] were 1.15, 0.203 and 0.0373, respectively. Further, the z-score in [8] is -4.78 (inactive).
For `COc1ccc(C#Cc2ccc3c(c2)[C@]2(C(=O)N3)[C@H](c3ccc(O)cc3)N3[C@H](c4ccccc4)[C@H](c4ccccc4)OC(=O)[C@H]3[C@@H]2C(=O)O)cc1`, the composite z-score in test [1] is -0.789; in [2], 0.413; in test [3], -0.161; in [4], 0.831; in test [5], 0.761; in [6], 0.555. Also, the composite z-score in test [7] was 1.13; in test [9], -0.541; in test [10], -1.08. Moreover, the z-score in test [8] was -0.471 (inactive).
Consider `O=C1O[C@H](c2ccccc2)[C@H](c2ccccc2)N2[C@H]1[C@@H](C(=O)N1CCN(c3ncccn3)CC1)[C@]1(C(=O)Nc3ccc(C#CC4(O)CCCCCC4)cc31)[C@H]2c1ccc(OCCO)cc1`, for which the composite z-score turned out to be 0.696 in test [1]; 0.968 in [2]; 0.0583 in test [3]; 1.2 in test [4]; 1.52 in test [5]; 2.25 in [6]. Further, the composite z-score in test [7] is 1.22; in test [9] it was 2.45; in [10], 0.334. Besides, the z-score in test [8] is 1.8 (inactive).
On to `CCOc1cc(C(O)C2C=CC3C(=O)N(c4ccccc4)C(=O)C3N2Nc2ccc(C#N)cc2)ccc1O` (stereo not given), for which the composite z-score in test [1] was -0.17; in test [2], -0.223; in test [3] it was 0.0024; in test [4], 0.11; in [5] it was 1.27; in test [6], 1. Also, the composite z-score in test [7] worked out at 0.836; in [9], 0.0472; in [10] it was 0.0139. Also, the z-score in test [8] is 0.163 (inactive).
As for `O=C1O[C@H](c2ccccc2)[C@H](c2ccccc2)N2[C@H]1[C@@H](C(=O)NC[C@H](O)c1ccccc1)[C@]1(C(=O)Nc3ccc(C#CCCO)cc31)[C@H]2c1ccc(OCCO)cc1`, the composite z-score came out at 0.141 in test [1]; 0.628 in test [2]; 0.0521 in [3]; 0.984 in [4]; 0.782 in test [5]; 1.23 in test [6]. For the same compound, the composite z-score was 1.23 in test [7], 0.131 in [9] and -0.226 in [10]. Moreover, the z-score in test [8] is 1.59 (inactive).
Consider `Cc1ccc(S[C@]2(C(=O)O)CC(=O)N(Cc3cc(C(F)(F)F)cc(C(F)(F)F)c3)[C@@H]2c2ccc(CO)cc2)cc1`, for which the composite z-score in test [1] was 0.591; in test [2], -0.378; in test [3], -0.175; in test [4], -1.71; in test [5] it was -2.43; in test [6] it was 0.203. The figures for the composite z-score in test [7], in [9] and in [10] were 0.406, -0.395 and -0.464, respectively. Also, the z-score in test [8] was 0.0661 (inactive).
For the compound `COC(=O)[C@@]1(Cc2ccc(F)cc2)[C@H]2c3cc(C(=O)N(C)C)n(CCc4ccc(O)c(OC)c4)c3C[C@H]2CN1C(=O)c1ccccc1`, the composite z-score in test [1] is 1.71; in test [2] it was 0.245; in test [3] it was 0.735; in test [4], 1.27; in test [5] it was 1.27; in test [6] it was -0.0157. Also, the composite z-score turned out to be 1.03 in [7], 1.7 in test [9] and 0.372 in [10]. Besides, the z-score in test [8] is 0.245 (inactive).

For the origin of these results see PubChem BioAssay.
